# Values joined by “and” are separate entries in the source; they are usually repeats but may differ in a detail not shown here. Identical values can stand only once. Counter-ions that a name gives are not always drawn. Out of some 5,800 compounds screened, about 620 (11%) showed activity.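 Rule for the calls: active = score above a cut-off or among the top three wells of a plate; in these data no inactive exceeds 0.85.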 The full list was thinned out, with actives kept by preference.
# System: primary human hepatic stellate cells (donor 1)
# Experiment: scaled lipid accumulation score (0 = DMSO-like, 1 = nortriptyline-like); higher = stronger HSC inactivation (lipid re-accumulation), active = hit call of the paper
# Conditions: 48 h
# [1] = library stock concentration: 10 mM
# [2] = library stock concentration: 3.33 mM
# [3] = library stock concentration: 2 mM
# [4] = library stock concentration: 1 mM
# [5] = library stock concentration: 5.1 mM
smiles,measurement,setting,value
NC(Cc1cc(O)c(O)cc1O)C(=O)O (racemic) [6-Hydroxy-DL-DOPA],scaled lipid accumulation score,[1],≤ -0.07 (inactive)
CC(=O)[C@H]1CC[C@H]2[C@@H]3CC[C@H]4C[C@H](O)CC[C@]4(C)[C@H]3CC[C@]12C [5alpha-Pregnan-3alpha-ol-20-one],scaled lipid accumulation score,[1],≤ 0 (inactive)
C[C@]12CC[C@H](O)C[C@H]1CC[C@@H]1[C@@H]2CC[C@]2(C)[C@@H](C3=CC(=O)OC3)CC[C@]12O [Digitoxigenin],scaled lipid accumulation score,,0.936 (active)
C[C@@H]1O[C@@H](O[C@H]2CC[C@]3(C=O)[C@H]4CC[C@]5(C)[C@@H](C6=CC(=O)OC6)CC[C@]5(O)[C@@H]4CC[C@]3(O)C2)[C@H](O)[C@H](O)[C@H]1O [Convallatoxin],scaled lipid accumulation score,[1],0.656 (inactive)
C[C@]12CC[C@@H](O)C[C@H]1CC[C@@H]1[C@@H]2CC[C@]2(C)C(=O)CC[C@@H]12 [3-alpha-Hydroxy-5-beta-androstan-17-one],scaled lipid accumulation score,,≤ 0 (inactive)
CC(=O)O[C@H]1C[C@H](O[C@H]2[C@@H](O)C[C@H](O[C@H]3[C@@H](O)C[C@H](O[C@H]4CC[C@@]5(C)[C@H](CC[C@@H]6[C@@H]5C[C@@H](O)[C@]5(C)[C@@H](C7=CC(=O)OC7)CC[C@]65O)C4)O[C@@H]3C)O[C@@H]2C)O[C@H](C)[C@H]1O[C@@H]1O[C@H](CO)[C@@H](O)[C@H](O)[C@H]1O [Lanatoside C],scaled lipid accumulation score,,1.08 (active)
C[C@H]1CC[C@]2(NC1)O[C@H]1C[C@H]3[C@@H]4CC[C@H]5C[C@@H](O[C@@H]6O[C@H](CO)[C@H](O[C@@H]7O[C@H](CO)[C@@H](O)[C@H](O[C@@H]8OC[C@@H](O)[C@H](O)[C@H]8O)[C@H]7O[C@@H]7O[C@H](CO)[C@@H](O)[C@H](O)[C@H]7O)[C@H](O)[C@H]6O)CC[C@]5(C)[C@H]4CC[C@]3(C)[C@H]1[C@@H]2C [Tomatine],scaled lipid accumulation score,,0.319 (inactive)
C[C@]12CC[C@H](O)C[C@@H]1CC[C@@H]1[C@@H]2CC[C@]2(C)C(=O)CC[C@@H]12 [Epiandrosterone],scaled lipid accumulation score,,0.082 (inactive)
same,scaled lipid accumulation score,[2],≤ 0 (inactive)
same,scaled lipid accumulation score,[1],≤ 0 (inactive)
C[C@]12CC[C@H](O)C[C@H]1CC[C@@H]1[C@@H]2C[C@@H](O)[C@]2(C)[C@@H](C3=CC(=O)OC3)CC[C@]12O [Digoxigenin],scaled lipid accumulation score,,0.991 (active)
CO[C@H]1[C@H](O)[C@@H](O[C@H]2CC[C@]3(C=O)C4CC[C@]5(C)[C@@H](C6=CC(=O)OC6)CC[C@]5(O)C4CC[C@@H]3C2)O[C@@H](C)[C@@H]1O (some centres not stated) [Peruvoside],scaled lipid accumulation score,[1],0.873 (active)
CC(=O)O[C@H]1C[C@H](O[C@H]2[C@@H](O)C[C@H](O[C@H]3[C@@H](O)C[C@H](O[C@H]4CC[C@@]5(C)[C@H](CC[C@@H]6[C@@H]5C[C@@H](O)[C@]5(C)[C@@H](C7=CC(=O)OC7)CC[C@]65O)C4)O[C@@H]3C)O[C@@H]2C)O[C@H](C)[C@H]1O[C@@H]1O[C@H](CO)[C@@H](O)[C@H](O)[C@H]1O [Lanatoside c],scaled lipid accumulation score,[3],0.894 (active)
same,scaled lipid accumulation score,[1],0.892 (active)
C[C@]12CC[C@@H](O)C[C@@H]1CC[C@@H]1[C@@H]2CC[C@]2(C)C(=O)CC[C@@H]12 [Androsterone],scaled lipid accumulation score,,0.083 (inactive)
CCCCCCCC/C=C\CCCCCCCC(=O)OC[C@@H](COP(O)(O)=S)OC,scaled lipid accumulation score,[4],0.084 (inactive)
NC(=NN=Cc1ccc(-c2cccc([N+](=O)[O-])c2)o1)N[N+](=O)[O-] [ERK Inhibitor III],scaled lipid accumulation score,[2],≤ 0 (inactive)
Cn1c2c(c3ccccc31)CCNCC2,scaled lipid accumulation score,[1],0.326 (inactive)
COc1cccc(C2(O)CCCCC2CN(C)C)c1 (configuration not stated) [Tramadol],scaled lipid accumulation score,[1],0.009 (inactive)
COc1cccc(C2(O)CCCCC2CN(C)C)c1 (configuration not stated) [Tramadol HCl],scaled lipid accumulation score,library stock concentration: 7.6 mM,≤ 0 (inactive)
COc1cccc(C2(O)CCCCC2CN(C)C)c1 (configuration not stated) [Tramadol hydrochloride],scaled lipid accumulation score,library stock concentration: 6.7 mM,≤ 0 (inactive)
COc1ccc(CCN)cc1OC [Homoveratrylamine],scaled lipid accumulation score,[1],0.046 (inactive)
C=CCN1C[C@H](C(=O)N(CCCN(C)C)C(=O)NCC)C[C@@H]2c3cccc4[nH]cc(c34)C[C@H]21 [Cabergoline],scaled lipid accumulation score,library stock concentration: 4.4 mM,0.368 (inactive)
CCN1C[C@]2(COC)CC[C@H](O)[C@@]34C5C[C@@H]6[C@@H](OC)C[C@](O)(C(CC23)C14)C5[C@H]6OC(C)=O (some centres not stated) [Condelphine],scaled lipid accumulation score,,≤ 0 (inactive)
COc1cc2c(c(OC)c1OC)-c1ccc(O)c(=O)cc1[C@@H](N)CC2 [Trimethylcolchicinic acid],scaled lipid accumulation score,,0.074 (inactive)
O=C(NC(COc1ccc2[nH]c(=O)[nH]c2c1)c1ccccc1)c1cccn(Cc2ccc(F)c(F)c2)c1=O (configuration not stated),scaled lipid accumulation score,library stock concentration: 80 uM,≤ 0 (inactive)
same,scaled lipid accumulation score,library stock concentration: 400 uM,≤ 0 (inactive)
same,scaled lipid accumulation score,[3],≤ 0 (inactive)
same,scaled lipid accumulation score,[1],≤ 0 (inactive)
COc1cc([C@@H]2c3cc4c(cc3[C@H](O)[C@H]3COC(=O)[C@H]23)OCO4)cc(OC)c1OC [Podophyllotoxin],scaled lipid accumulation score,,≤ 0 (inactive)
same,scaled lipid accumulation score,[1],0.288 (inactive)
COc1cc([C@@H]2c3cc4c(cc3[C@H](O)[C@H]3COC(=O)[C@H]23)OCO4)cc(OC)c1OC [Podofilox],scaled lipid accumulation score,library stock concentration: 4.8 mM,0.201 (inactive)
same,scaled lipid accumulation score,[1],0.419 (inactive)
C/C=C(\C)C(=O)N[C@@H](c1ccccc1)[C@@H](O)C(=O)O[C@H]1C[C@@]2(O)[C@@H](OC(=O)c3ccccc3)[C@@H]3[C@]4(OC(C)=O)CO[C@@H]4C[C@H](O)[C@@]3(C)C(=O)[C@H](OC(C)=O)C(=C1C)C2(C)C [Cephalomannine],scaled lipid accumulation score,[2],≤ 0 (inactive)
same,scaled lipid accumulation score,[1],≤ 0 (inactive)
O=C(NCCN1CCC2(CC1)C(=O)NCN2c1ccccc1)c1ccc2ccccc2c1,scaled lipid accumulation score,[4],≤ 0 (inactive)
O=C(CCCN1CCC2(CC1)C(=O)N(Cc1cccc(F)c1)CN2c1ccccc1)c1ccc(F)cc1.O=C(O)/C=C\C(=O)O [3'-Fluorobenzylspiperone maleate],scaled lipid accumulation score,[1],0.967 (active)
O=C(CCCN1CCC2(CC1)C(=O)NCN2c1ccccc1)c1ccc(F)cc1 [Spiperone hydrochloride],scaled lipid accumulation score,[1],0.74 (inactive) and 0.784 (inactive)
O=C(CCCN1CCC2(CC1)C(=O)NCN2c1ccccc1)c1ccc(F)cc1 [Spiperone] [listing 1 of 2 here],scaled lipid accumulation score,[5],0.939 (active)
O=C(CCCN1CCC2(CC1)C(=O)NCN2c1ccccc1)c1ccc(F)cc1 [Spiperone] [listing 2 of 2 here],scaled lipid accumulation score,,0.119 (inactive)
same,scaled lipid accumulation score,[5],0.399 (inactive)
same,scaled lipid accumulation score,[1],≤ 0 (inactive)
CC(N)c1cccc(Cl)c1Cl (configuration not stated),scaled lipid accumulation score,[1],0.208 (inactive)
O=C(O)c1ccc2[nH]cc(CCCCN3CC=C(c4ccccc4)CC3)c2c1 [Carmoxirole hydrochloride],scaled lipid accumulation score,[1],0.073 (inactive)
CN1C2CC(O)CC1C1OC12 (configuration not stated) [Scopine],scaled lipid accumulation score,[2],≤ 0 (inactive)
same,scaled lipid accumulation score,[1],≤ 0 (inactive)
CCCCCCCCCCCCCCCC(=O)OCC(COP(=O)([O-])OCC[N+](C)(C)C)OC(C)=O (configuration not stated),scaled lipid accumulation score,[4],0.014 (inactive)
C=C(C)[C@@H]1[C@H]2OC(=O)[C@@H]1[C@]1(O)C[C@H]3O[C@]34C(=O)O[C@H]2[C@]14C.CC(C)(O)[C@@H]1[C@H]2OC(=O)[C@@H]1[C@]1(O)C[C@H]3O[C@]34C(=O)O[C@H]2[C@]14C [Picrotin - Picrotoxinin],scaled lipid accumulation score,[1],≤ 0 (inactive)
c1cncc(C2=NCCC2)c1 [Myosmine],scaled lipid accumulation score,,≤ 0 (inactive)
CC(=O)OCC1=C(C(=O)[O-])N2C(=O)[C@@H](NC(=O)CCC[C@@H](N)C(=O)[O-])[C@H]2SC1.[Zn+2] [Cephalosporin C zinc salt],scaled lipid accumulation score,[1],0.329 (inactive)
COc1cc2c3cc1Oc1c(OC)c(OC)cc4c1[C@@H](Cc1cccc(c1)Oc1ccc(c(O)c1)C[C@@H]3N(C)CC2)N(C)CC4 [Berbamine hydrochloride],scaled lipid accumulation score,[1],≤ 0 (inactive)
COc1ccc(C[C@@H]2NC[C@@H](O)[C@@H]2OC(C)=O)cc1 [Anisomycin],scaled lipid accumulation score,library stock concentration: 18.8 mM,0.899 (active)
COc1ccc(C[C@H]2NC[C@H](O)[C@H]2OC(C)=O)cc1 [Anisomycin] [listing 1 of 3 here],scaled lipid accumulation score,,1.05 (active)
COc1ccc(C[C@H]2NC[C@H](O)[C@H]2OC(C)=O)cc1 [Anisomycin] [listing 2 of 3 here],scaled lipid accumulation score,[1],1.39 (active)
COc1ccc(C[C@H]2NC[C@H](O)[C@H]2OC(C)=O)cc1 [Anisomycin] [listing 3 of 3 here],scaled lipid accumulation score,[1],0.806 (inactive)
O[C@@H]1CCCC[C@H]1N1CCC(c2ccccc2)CC1 [L(-)-vesamicol hydrochloride],scaled lipid accumulation score,,≤ 0 (inactive)
CC(C)(C)NCC(O)COc1cccc2[nH]c(C#N)cc12 (configuration not stated) [Cyanopindolol hemifumarate],scaled lipid accumulation score,[1],0.049 (inactive)
CC(C)[C@@H]1NC(=O)[C@H](C)OC(=O)[C@@H](C(C)C)NC(=O)[C@@H](C(C)C)OC(=O)[C@H](C(C)C)NC(=O)[C@H](C)OC(=O)[C@@H](C(C)C)NC(=O)[C@@H](C(C)C)OC(=O)[C@H](C(C)C)NC(=O)[C@H](C)OC(=O)[C@@H](C(C)C)NC(=O)[C@@H](C(C)C)OC1=O [Valinomycin],scaled lipid accumulation score,library stock concentration: 4.5 mM,0.447 (inactive)
CC1=NN=C(c2ccc(N)cc2)c2cc3c(cc2C1)OCO3,scaled lipid accumulation score,[1],≤ -0.07 (inactive) and ≤ -0.006 (inactive)
CC[C@H](C)[C@H]1O[C@]2(C=C[C@@H]1C)C[C@@H]1C[C@@H](C/C=C(\C)[C@@H](O[C@H]3C[C@H](OC)[C@@H](O[C@H]4C[C@H](OC)[C@@H](O)[C@H](C)O4)[C@H](C)O3)[C@@H](C)/C=C/C=C3\CO[C@@H]4[C@H](O)C(C)=C[C@@H](C(=O)O1)[C@]34O)O2.CO[C@H]1C[C@H](O[C@H]2[C@H](C)O[C@@H](O[C@@H]3/C(C)=C/C[C@@H]4C[C@@H](C[C@]5(C=C[C@H](C)[C@@H](C(C)C)O5)O4)OC(=O)[C@@H]4C=C(C)[C@@H](O)[C@H]5OC/C(=C\C=C\[C@@H]3C)[C@]54O)C[C@@H]2OC)O[C@@H](C)[C@@H]1O [Avermectin B1],scaled lipid accumulation score,,≤ 0 (inactive)
CC[C@H](C)[C@H]1O[C@]2(C=C[C@@H]1C)C[C@@H]1C[C@@H](C/C=C(\C)[C@@H](O[C@H]3C[C@H](OC)[C@@H](O[C@H]4C[C@H](OC)[C@@H](O)[C@H](C)O4)[C@H](C)O3)[C@@H](C)/C=C/C=C3\CO[C@@H]4[C@H](O)C(C)=C[C@@H](C(=O)O1)[C@]34O)O2.CO[C@H]1C[C@H](O[C@H]2[C@H](C)O[C@@H](O[C@@H]3/C(C)=C/C[C@@H]4C[C@@H](C[C@]5(C=C[C@H](C)[C@@H](C(C)C)O5)O4)OC(=O)[C@@H]4C=C(C)[C@@H](O)[C@H]5OC/C(=C\C=C\[C@@H]3C)[C@]54O)C[C@@H]2OC)O[C@@H](C)[C@@H]1O [Abamectin],scaled lipid accumulation score,library stock concentration: 2.3 mM,0.027 (inactive) and ≤ 0 (inactive)
CC[C@H](C)[C@H]1O[C@]2(C=C[C@@H]1C)C[C@@H]1C[C@@H](C/C=C(\C)[C@@H](O[C@H]3C[C@H](OC)[C@@H](O[C@H]4C[C@H](OC)[C@@H](O)[C@H](C)O4)[C@H](C)O3)[C@@H](C)/C=C/C=C3\CO[C@@H]4[C@H](O)C(C)=C[C@@H](C(=O)O1)[C@]34O)O2.CO[C@H]1C[C@H](O[C@H]2[C@H](C)O[C@@H](O[C@@H]3/C(C)=C/C[C@@H]4C[C@@H](C[C@]5(C=C[C@H](C)[C@@H](C(C)C)O5)O4)OC(=O)[C@@H]4C=C(C)[C@@H](O)[C@H]5OC/C(=C\C=C\[C@@H]3C)[C@]54O)C[C@@H]2OC)O[C@@H](C)[C@@H]1O [Avermectin b1],scaled lipid accumulation score,[1],≤ 0 (inactive)

# — the supplement of paper PMC9135407
